Measured values from PubChem BioAssay (NCI).
Compounds without any hit were thinned out: in the full panel of roughly 79,000, 15% have a hit. A number with no mark means an inactive call. Calls of active or inactive are those of the source. Rule as the data show it: active = growth inhibition above about 70%; inactive = the rest. Where a SMILES comes first, the peptide text is derived from it. [ ]: non-standard residue; d: D form. The star is where a group is joined. ξ: configuration not given here. ξD = NC(CC(=O)O)C(=O)O; Boc = CC(C)(C)OC(=O)*; Aib = CC(C)(N)C(=O)O; OtBu = CC(C)(C)O*

What was measured:
[1] = NCI Yeast Anticancer Drug Screen. Data for the rad50 strain (AID 155);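 also: 0% = growth of vehicle-only cultures of the same strain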; conditions: S. cerevisiae rad50 strain growth inhibition; at 50.0 µM; active compounds read high
In short: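 Yeast carrying a defined DNA repair defect were exposed to test compounds, and growth was compared with vehicle-treated controls to give percent inhibition.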

[2] = NCI Yeast Anticancer Drug Screen. Data for the mec2-1 strain (AID 157); conditions: S. cerevisiae mec2-1 strain, at 50.0 µM, active compounds read high
In short: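 Readout is yeast growth inhibition, normalised to vehicle-treated controls, in the mec2-1 strain exposed to compound.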

[3] = NCI Yeast Anticancer Drug Screen. Data for the sgs1 mgt1 strain (AID 161);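 also: 0% = growth of cultures given vehicle only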; conditions: S. cerevisiae sgs1 mgt1 strain, at 50.0 µM, active compounds read high
In short: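 Yeast cells carrying a defined DNA-repair defect were exposed to test compounds. Growth inhibition was measured relative to vehicle-treated controls.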

[4] = NCI Yeast Anticancer Drug Screen. Data for the cln2 rad14 strain (AID 165);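 also: 0% = growth equal to vehicle treated cultures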; conditions: S. cerevisiae cln2 rad14 strain, at 50.0 µM, active compounds read high
In short: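 Relative to vehicle controls, growth inhibition of compound-treated cln2 rad14 yeast was recorded.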

[5] = NCI Yeast Anticancer Drug Screen. Data for the bub3 strain (AID 167); conditions: S. cerevisiae bub3 mutant strain, at 50.0 µM, active compounds read high
In short: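 Compounds were applied to a genetically altered yeast strain carrying a cell-cycle control defect. Growth inhibition was scored against vehicle-treated controls.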

[6] = NCI Yeast Anticancer Drug Screen. Data for the mlh1 rad18 strain (AID 175); conditions: S. cerevisiae mlh1 rad18 strain growth inhibition; at 50.0 µM; active compounds read high
In short: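 Test agents were incubated with a yeast strain of defined genotype (DNA damage repair defect). Inhibition of growth was derived by comparison with vehicle-exposed cultures.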

**Q.** Which results are given for `COC(=O)C(C)(C)NC(=O)C(C)(C)NC(=O)C(CC(=O)OC(C)(C)C)NC(=O)OC(C)(C)C` (stereo not given) (Boc-[ξD](OtBu)-[Aib]-[Aib]-OMe)?
**A.** growth inhibition [1]: -29.3%; growth inhibition [2]: -16.1%; growth inhibition [3]: -21.1%; growth inhibition [4]: -7.4%; growth inhibition [5]: -18.4%; growth inhibition [6]: -28.7%

**Q.** With `NCCCC(NC(=O)CCCCCCCCN=C(N)N)C(O)CCCCCCCCN=C(N)N` (stereo not given) as the molecule, how does the growth inhibition [1] read?
**A.** The growth inhibition was 20.9%.

**Q.** And the growth inhibition [2]?
**A.** The growth inhibition was 14.8%.

**Q.** What about the growth inhibition [3] of the same molecule?
**A.** The growth inhibition was 4.55%.

**Q.** And the growth inhibition [4]?
**A.** Its growth inhibition is -6.8%.

**Q.** What about the growth inhibition [5] of the same molecule?
**A.** Its growth inhibition is 22.3%.

**Q.** What about the growth inhibition [6] of the same molecule?
**A.** Its growth inhibition is 0.75%.

**Q.** With `OCCCOC(c1ccccc1)(c1ccccc1)c1ccccc1` as the molecule, how does the growth inhibition [1] read?
**A.** Its growth inhibition is -22.9%.

**Q.** And the growth inhibition [2]?
**A.** Its growth inhibition is -29.4%.

**Q.** What about the growth inhibition [3] of the same molecule?
**A.** The growth inhibition was -30.2%.

**Q.** And the growth inhibition [4]?
**A.** The growth inhibition was 1.55%.

**Q.** And the growth inhibition [5]?
**A.** Its growth inhibition is -49.8%.

**Q.** And the growth inhibition [6]?
**A.** The growth inhibition was -12.9%.

**Q.** What does the source list for `CNC(=O)OCc1c(COC(=O)NC)c2n(c1C)CS(=O)(=O)C2`?
**A.** growth inhibition [1]: -6.15%; growth inhibition [2]: -16%; growth inhibition [3]: -10.4%; growth inhibition [4]: 6.5%; growth inhibition [5]: 12.1%; growth inhibition [6]: 15.5%

**Q.** With `Cc1ccc(S(=O)(=O)NN=C2CCS(=O)CC2)cc1` (stereo not given) as the molecule, how does the growth inhibition [1] read?
**A.** Its growth inhibition is -19.6%.

**Q.** And the growth inhibition [2]?
**A.** Its growth inhibition is 10.7%.

**Q.** What about the growth inhibition [3] of the same molecule?
**A.** Its growth inhibition is 7.6%.

**Q.** What about the growth inhibition [4] of the same molecule?
**A.** The growth inhibition was -32.4%.

**Q.** What about the growth inhibition [5] of the same molecule?
**A.** Its growth inhibition is -10.5%.

**Q.** What about the growth inhibition [6] of the same molecule?
**A.** Its growth inhibition is -28.5%.

**Q.** What does the source list for `CC(=O)c1ccc2ccccc2c1O`?
**A.** growth inhibition [1]: 2.6%; growth inhibition [2]: -11.7%; growth inhibition [3]: -25.5%; growth inhibition [4]: -11.1%; growth inhibition [5]: -3%; growth inhibition [6]: -5.45%

**Q.** For `COc1cc(C(=O)Nc2ccc(S(=O)(=O)Nc3nc(C)cc(C)n3)cc2)cc(OC)c1OC`, which growth inhibition [1] is on record?
**A.** Its growth inhibition is -10.7%.

**Q.** And the growth inhibition [2]?
**A.** The growth inhibition was -21.9%.

**Q.** And the growth inhibition [3]?
**A.** The growth inhibition was -6.65%.

**Q.** And the growth inhibition [4]?
**A.** The growth inhibition was 10.7%.

**Q.** And the growth inhibition [5]?
**A.** The growth inhibition was -4.9%.

**Q.** And the growth inhibition [6]?
**A.** The growth inhibition was -10.4%.

**Q.** What does the source list for `Cn1c(=O)c2c(ncn2CCSS(=O)(=O)O)n(C)c1=O`?
**A.** growth inhibition [1]: -20.7%; growth inhibition [2]: -17.1%; growth inhibition [3]: 12.2%; growth inhibition [4]: -11.9%; growth inhibition [5]: -12%; growth inhibition [6]: -28.9%

**Q.** Which growth inhibition [1] does the source give for `COC(C)CCOC(=O)c1cccc(C)c1` (stereo not given) here?
**A.** The growth inhibition was 9%.

**Q.** And the growth inhibition [2]?
**A.** The growth inhibition was -6.8%.

**Q.** And the growth inhibition [3]?
**A.** Its growth inhibition is 3.8%.

**Q.** What about the growth inhibition [4] of the same molecule?
**A.** The growth inhibition was -24%.

**Q.** What about the growth inhibition [5] of the same molecule?
**A.** Its growth inhibition is 24.8%.

**Q.** What about the growth inhibition [6] of the same molecule?
**A.** Its growth inhibition is 1.9%.

**Q.** What does the source list for `Cc1c2cnccc2c(C)c2c1c1ccccc1n2CCNCc1ccccc1`?
**A.** growth inhibition [1]: 98.2% (active); growth inhibition [2]: 50.4%; growth inhibition [3]: 92.7% (active); growth inhibition [4]: -7.75%; growth inhibition [5]: 1.15%; growth inhibition [6]: 66.7%

**Q.** With `O=C(NN1C(=O)C(Cl)C1c1cccc(Cl)c1)c1ccccc1O` (stereo not given) as the molecule, how does the growth inhibition [1] read?
**A.** The growth inhibition was -58.4%.

**Q.** What about the growth inhibition [2] of the same molecule?
**A.** The growth inhibition was -29.2%.

**Q.** And the growth inhibition [3]?
**A.** The growth inhibition was -8.35%.

**Q.** And the growth inhibition [4]?
**A.** The growth inhibition was -26.6%.

**Q.** And the growth inhibition [5]?
**A.** The growth inhibition was -40.2%.

**Q.** And the growth inhibition [6]?
**A.** The growth inhibition was -17.1%.

**Q.** What does the source list for `COc1ccc2ccccc2c1Br`?
**A.** growth inhibition [1]: -11.3%; growth inhibition [2]: 8.25%; growth inhibition [3]: -3.25%; growth inhibition [4]: -24.1%; growth inhibition [5]: -19.3%; growth inhibition [6]: 8.65%

**Q.** Which growth inhibition [1] does the source give for `CCS(=O)(=O)OCCOC` here?
**A.** Its growth inhibition is -2.65%.

**Q.** What about the growth inhibition [2] of the same molecule?
**A.** Its growth inhibition is -26.1%.

**Q.** What about the growth inhibition [3] of the same molecule?
**A.** The growth inhibition was -17.1%.

**Q.** And the growth inhibition [4]?
**A.** The growth inhibition was 57.6%.

**Q.** And the growth inhibition [5]?
**A.** The growth inhibition was -14.8%.

**Q.** What about the growth inhibition [6] of the same molecule?
**A.** Its growth inhibition is 10.2%.

**Q.** What does the source list for `NC(=O)c1cn(C2OC(CO)C(O)C2O)c(=O)[nH]c1=O` (stereo not given)?
**A.** growth inhibition [1]: 14.2%; growth inhibition [2]: -8.8%; growth inhibition [3]: -0.1%; growth inhibition [4]: 18.8%; growth inhibition [5]: -12.7%; growth inhibition [6]: -5.25%

**Q.** Which growth inhibition [1] does the source give for `CC(=O)OC1C(COC(N)=O)OC(n2c(-c3ccc(C)cc3)cc(-c3ccccc3)c(C#N)c2=O)C(OC(C)=O)C1OC(C)=O` (stereo not given) here?
**A.** Its growth inhibition is -18.4%.

**Q.** And the growth inhibition [2]?
**A.** The growth inhibition was 7.25%.

**Q.** What about the growth inhibition [3] of the same molecule?
**A.** Its growth inhibition is 4.75%.

**Q.** And the growth inhibition [4]?
**A.** Its growth inhibition is 22.4%.

**Q.** What about the growth inhibition [5] of the same molecule?
**A.** Its growth inhibition is 26.9%.

**Q.** What about the growth inhibition [6] of the same molecule?
**A.** Its growth inhibition is 11.3%.

**Q.** With `Cc1cc(O)c(C(c2ccc(C#N)cc2)c2c(O)cc(C)[nH]c2=O)c(=O)[nH]1` as the molecule, how does the growth inhibition [1] read?
**A.** The growth inhibition was -1.05%.

**Q.** What about the growth inhibition [2] of the same molecule?
**A.** Its growth inhibition is -31.9%.

**Q.** And the growth inhibition [3]?
**A.** Its growth inhibition is 1.95%.

**Q.** What about the growth inhibition [4] of the same molecule?
**A.** Its growth inhibition is -6.2%.

**Q.** What about the growth inhibition [5] of the same molecule?
**A.** The growth inhibition was 4.6%.

**Q.** And the growth inhibition [6]?
**A.** The growth inhibition was -6.35%.

**Q.** For `NC(=O)C(N)CC(=O)O` (stereo not given), which growth inhibition [1] is on record?
**A.** The growth inhibition was 6.15%.

**Q.** What about the growth inhibition [2] of the same molecule?
**A.** Its growth inhibition is -5.9%.

**Q.** What about the growth inhibition [3] of the same molecule?
**A.** The growth inhibition was -3.1%.

**Q.** And the growth inhibition [4]?
**A.** Its growth inhibition is -16.1%.

**Q.** What about the growth inhibition [5] of the same molecule?
**A.** Its growth inhibition is 6.5%.

**Q.** What about the growth inhibition [6] of the same molecule?
**A.** Its growth inhibition is 11.1%.

**Q.** Which growth inhibition [1] does the source give for `CN(c1ccccc1)S(=O)(=O)c1cccc([N+](=O)[O-])c1` here?
**A.** The growth inhibition was -25.3%.

**Q.** What about the growth inhibition [2] of the same molecule?
**A.** Its growth inhibition is -44.5%.

**Q.** What about the growth inhibition [3] of the same molecule?
**A.** The growth inhibition was 0%.

**Q.** And the growth inhibition [4]?
**A.** Its growth inhibition is -9.5%.

**Q.** And the growth inhibition [5]?
**A.** Its growth inhibition is 24.3%.

**Q.** And the growth inhibition [6]?
**A.** Its growth inhibition is -1.55%.

**Q.** Which growth inhibition [1] does the source give for `COc1ccc(/C=C2/C(=O)N(C(=O)c3ccc(Cl)cc3)N=C2C)cc1OC` here?
**A.** Its growth inhibition is -18.7%.

**Q.** And the growth inhibition [2]?
**A.** Its growth inhibition is -36.9%.

**Q.** What about the growth inhibition [3] of the same molecule?
**A.** Its growth inhibition is -32.6%.

**Q.** What about the growth inhibition [4] of the same molecule?
**A.** Its growth inhibition is -3.55%.

**Q.** And the growth inhibition [5]?
**A.** Its growth inhibition is -17.1%.

**Q.** And the growth inhibition [6]?
**A.** The growth inhibition was -35.5%.

**Q.** Which results are given for `CSc1cc2c(cc1[N+](=O)[O-])C(=O)c1cc(F)ccc1-2`?
**A.** growth inhibition [1]: 8.7%; growth inhibition [2]: 18.1%; growth inhibition [3]: 4.45%; growth inhibition [4]: -5.5%; growth inhibition [5]: 3.15%; growth inhibition [6]: 5%
